In the first test the target is MSX2 (Homo sapiens, UniProt P35548 130-214). As to the kind of experiment: PBM; 200 nM protein, PBS. The following applies: dsDNA, one strand shown.
ALX1, sequence (Q15699 118-204): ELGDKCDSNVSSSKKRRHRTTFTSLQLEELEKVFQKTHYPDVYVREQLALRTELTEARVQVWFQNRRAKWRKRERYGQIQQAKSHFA
MSX2 (Homo sapiens, UniProt P35548 130-214), sequence (P35548 130-214): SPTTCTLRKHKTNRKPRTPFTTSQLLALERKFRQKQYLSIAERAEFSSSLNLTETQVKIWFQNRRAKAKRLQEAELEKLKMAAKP
MSX2 (Homo sapiens, UniProt P35548 130-214, F161Y), sequence (P35548 130-214 F161Y): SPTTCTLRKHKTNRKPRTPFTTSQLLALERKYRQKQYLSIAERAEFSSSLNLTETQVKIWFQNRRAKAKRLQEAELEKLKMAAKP
VAX1 (Homo sapiens, UniProt Q5SQQ9 86-172, K157R), sequence (Q5SQQ9 86-172 K157R): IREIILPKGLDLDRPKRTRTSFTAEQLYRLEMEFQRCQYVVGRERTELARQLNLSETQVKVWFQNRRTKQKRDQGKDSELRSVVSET
In the case of CGACAATA, the binding signal was 11 upbm affinity estimate (log intensity, higher = more binding, comparable within an allelic series). CAGGGCCA: the binding signal is 9.57 upbm affinity estimate (log intensity, higher = more binding, comparable within an allelic series). ATGGAAAT: the binding signal is 10.7 upbm affinity estimate (log intensity, higher = more binding, comparable within an allelic series).

Regarding AGCGGCCT, the binding signal is 9.32 upbm affinity estimate (log intensity, higher = more binding, comparable within an allelic series). Still for that read-out and setting: then GGACGGGA, with 9.5 upbm affinity estimate (log intensity, higher = more binding, comparable within an allelic series); and AGCTATTA, with 12.1 upbm affinity estimate (log intensity, higher = more binding, comparable within an allelic series); and ATACATAA, with 11.6 upbm affinity estimate (log intensity, higher = more binding, comparable within an allelic series).

CATACTAA: the binding signal is 10.7 upbm affinity estimate (log intensity, higher = more binding, comparable within an allelic series).

As for CGCTCAGC, the binding signal is 9.57 upbm affinity estimate (log intensity, higher = more binding, comparable within an allelic series). Same read-out and setting: then TAATCAAA, with 12.4 upbm affinity estimate (log intensity, higher = more binding, comparable within an allelic series). AGCCCACC: the binding signal was 9.52 upbm affinity estimate (log intensity, higher = more binding, comparable within an allelic series). On the same count and under the same terms, then CATTTTGA, with 10.6 upbm affinity estimate (log intensity, higher = more binding, comparable within an allelic series); and ATTAACAC, with 12.1 upbm affinity estimate (log intensity, higher = more binding, comparable within an allelic series).

In another test the target is VAX1 (Homo sapiens, UniProt Q5SQQ9 86-172). In words: PBM; 200 nM protein, PBS. The following applies: dsDNA, one strand shown.
VAX1 (Homo sapiens, UniProt Q5SQQ9 86-172), sequence (Q5SQQ9 86-172): as the sequence (Q5SQQ9 86-172 K157R) above, with R72K counted along it
Take GCGGAGCC: the binding signal was 7.22 upbm affinity estimate (log intensity, higher = more binding, comparable within an allelic series). Still for that read-out and setting: then CTAATGAA, with 12.7 upbm affinity estimate (log intensity, higher = more binding, comparable within an allelic series); and AGGCCGGG, with 6.99 upbm affinity estimate (log intensity, higher = more binding, comparable within an allelic series); and AAACAATA, with 9.16 upbm affinity estimate (log intensity, higher = more binding, comparable within an allelic series).

A further test addresses MSX2 (Homo sapiens, UniProt P35548 130-214, F161Y). In words: PBM; 200 nM protein, PBS. The note with it: dsDNA, one strand shown.
Regarding CGCCGACC, the binding signal was 9.4 upbm affinity estimate (log intensity, higher = more binding, comparable within an allelic series). The same measure, in the same setting: then CGACAATA, with 10.9 upbm affinity estimate (log intensity, higher = more binding, comparable within an allelic series); and CAGGGCCA, with 9.56 upbm affinity estimate (log intensity, higher = more binding, comparable within an allelic series); and ATGGAAAT, with 10.6 upbm affinity estimate (log intensity, higher = more binding, comparable within an allelic series). Turning to AGCGGCCT, the binding signal was 9.44 upbm affinity estimate (log intensity, higher = more binding, comparable within an allelic series). Consider GGACGGGA, for which the binding signal is 9.6 upbm affinity estimate (log intensity, higher = more binding, comparable within an allelic series). Take AGCTATTA: the binding signal was 11.9 upbm affinity estimate (log intensity, higher = more binding, comparable within an allelic series).

For the sequence ATACATAA, the binding signal was 11.4 upbm affinity estimate (log intensity, higher = more binding, comparable within an allelic series). The same measure, in the same setting: then CATACTAA, with 10.6 upbm affinity estimate (log intensity, higher = more binding, comparable within an allelic series); and CGCTCAGC, with 9.59 upbm affinity estimate (log intensity, higher = more binding, comparable within an allelic series); and TAATCAAA, with 12.1 upbm affinity estimate (log intensity, higher = more binding, comparable within an allelic series). Still for that read-out and setting: then AGCCCACC, with 9.47 upbm affinity estimate (log intensity, higher = more binding, comparable within an allelic series); and CATTTTGA, with 10.5 upbm affinity estimate (log intensity, higher = more binding, comparable within an allelic series); and ATTAACAC, with 11.8 upbm affinity estimate (log intensity, higher = more binding, comparable within an allelic series).

The target of the next test is VAX1 (Homo sapiens, UniProt Q5SQQ9 86-172, T142I). In words: PBM; 200 nM protein, PBS. The note with it: dsDNA, one strand shown.
VAX1 (Homo sapiens, UniProt Q5SQQ9 86-172, T142I), sequence (Q5SQQ9 86-172 T142I): as the sequence (Q5SQQ9 86-172 K157R) above, with T57I, R72K counted along it
As for GCGGAGCC, the binding signal was 7.36 upbm affinity estimate (log intensity, higher = more binding, comparable within an allelic series). On the same count and under the same terms, then CTAATGAA, with 12.4 upbm affinity estimate (log intensity, higher = more binding, comparable within an allelic series). On the same count and under the same terms, then AGGCCGGG, with 7.01 upbm affinity estimate (log intensity, higher = more binding, comparable within an allelic series). Regarding AAACAATA, the binding signal is 8.8 upbm affinity estimate (log intensity, higher = more binding, comparable within an allelic series).

In the next test the target is NKX3-2 (Homo sapiens, UniProt P78367 192-278, P234S). In words: PBM; 200 nM protein, PBS. The following applies: dsDNA, one strand shown.
NKX3-2 (Homo sapiens, UniProt P78367 192-278, P234S), sequence (P78367 192-278 P234S): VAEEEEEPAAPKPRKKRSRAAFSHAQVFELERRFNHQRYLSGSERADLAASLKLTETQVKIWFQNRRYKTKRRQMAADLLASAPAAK
Consider CGCCGACC, for which the binding signal was 10.4 upbm affinity estimate (log intensity, higher = more binding, comparable within an allelic series). CCGGGGAG: the binding signal is 10.5 upbm affinity estimate (log intensity, higher = more binding, comparable within an allelic series). The same measure, in the same setting: then CTCTTGGC, with 11.6 upbm affinity estimate (log intensity, higher = more binding, comparable within an allelic series).

The next test has as its target ALX1 (Homo sapiens, UniProt Q15699 118-204). As to the kind of experiment: PBM; 200 nM protein, PBS. The following applies: dsDNA, one strand shown.
In the case of GCGGAGCC, the binding signal is 6.57 upbm affinity estimate (log intensity, higher = more binding, comparable within an allelic series). CCGACTGC: the binding signal is 6.52 upbm affinity estimate (log intensity, higher = more binding, comparable within an allelic series).

For AGTTACTG, the binding signal is 8.32 upbm affinity estimate (log intensity, higher = more binding, comparable within an allelic series). In the case of CCTTGCCG, the binding signal was 6.55 upbm affinity estimate (log intensity, higher = more binding, comparable within an allelic series). In the case of CTAATGAA, the binding signal was 11.1 upbm affinity estimate (log intensity, higher = more binding, comparable within an allelic series).

For ATTTAGTA, the binding signal was 9.79 upbm affinity estimate (log intensity, higher = more binding, comparable within an allelic series). In the case of CACGCTCG, the binding signal was 6.3 upbm affinity estimate (log intensity, higher = more binding, comparable within an allelic series). Consider CTGGAACC, for which the binding signal is 6.07 upbm affinity estimate (log intensity, higher = more binding, comparable within an allelic series). Still for that read-out and setting: then ATTAAGCA, with 10.5 upbm affinity estimate (log intensity, higher = more binding, comparable within an allelic series); and AGCTACGA, with 6.35 upbm affinity estimate (log intensity, higher = more binding, comparable within an allelic series).

With ACATTTAG, the binding signal was 8.56 upbm affinity estimate (log intensity, higher = more binding, comparable within an allelic series). As for ATTATAAC, the binding signal was 10.6 upbm affinity estimate (log intensity, higher = more binding, comparable within an allelic series).

Consider AGGCCGGG, for which the binding signal was 6.54 upbm affinity estimate (log intensity, higher = more binding, comparable within an allelic series).

For AGGCAAAT, the binding signal is 8.18 upbm affinity estimate (log intensity, higher = more binding, comparable within an allelic series). Same read-out and setting: then GTTATACA, with 8.43 upbm affinity estimate (log intensity, higher = more binding, comparable within an allelic series); and CCGGGGAG, with 5.94 upbm affinity estimate (log intensity, higher = more binding, comparable within an allelic series). Same read-out and setting: then AGAGCGCC, with 6.45 upbm affinity estimate (log intensity, higher = more binding, comparable within an allelic series); and AAATGATG, with 8.35 upbm affinity estimate (log intensity, higher = more binding, comparable within an allelic series). In the case of CCGGGCCG, the binding signal was 6.37 upbm affinity estimate (log intensity, higher = more binding, comparable within an allelic series). Still for that read-out and setting: then AAACAATA, with 8.26 upbm affinity estimate (log intensity, higher = more binding, comparable within an allelic series); and GGCTAGGA, with 6.34 upbm affinity estimate (log intensity, higher = more binding, comparable within an allelic series). On the same count and under the same terms, then CGCCTTCC, with 6.08 upbm affinity estimate (log intensity, higher = more binding, comparable within an allelic series); and TCTGTTAA, with 9.01 upbm affinity estimate (log intensity, higher = more binding, comparable within an allelic series). Regarding CTCTTGGC, the binding signal was 6.47 upbm affinity estimate (log intensity, higher = more binding, comparable within an allelic series). With CCCCCCCC, the binding signal was 6.16 upbm affinity estimate (log intensity, higher = more binding, comparable within an allelic series).

Take ATAACTCC: the binding signal is 8.38 upbm affinity estimate (log intensity, higher = more binding, comparable within an allelic series).

A further test concerns the target VAX1 (Homo sapiens, UniProt Q5SQQ9 86-172, K157R). As to the kind of experiment: PBM; 200 nM protein, PBS. The following applies: dsDNA, one strand shown.
Turning to GCGGAGCC, the binding signal is 7.24 upbm affinity estimate (log intensity, higher = more binding, comparable within an allelic series).

Consider CTAATGAA, for which the binding signal was 12.4 upbm affinity estimate (log intensity, higher = more binding, comparable within an allelic series). Regarding AGGCCGGG, the binding signal is 7.01 upbm affinity estimate (log intensity, higher = more binding, comparable within an allelic series). With AAACAATA, the binding signal is 8.82 upbm affinity estimate (log intensity, higher = more binding, comparable within an allelic series).

The target of the next test is NKX3-2 (Homo sapiens, UniProt P78367 192-278). As to the kind of experiment: PBM; 200 nM protein, PBS. The note with it: dsDNA, one strand shown.
NKX3-2 (Homo sapiens, UniProt P78367 192-278), sequence (P78367 192-278): as the sequence (P78367 192-278 P234S) above, with S43P counted along it
As for CGCCGACC, the binding signal is 10.4 upbm affinity estimate (log intensity, higher = more binding, comparable within an allelic series). The same measure, in the same setting: then CCGGGGAG, with 10.5 upbm affinity estimate (log intensity, higher = more binding, comparable within an allelic series); and CTCTTGGC, with 11.7 upbm affinity estimate (log intensity, higher = more binding, comparable within an allelic series).

The record behind these values is paper PMC11006913.
